This passage reports outcome and AC50 results from PubChem BioAssay (EPA / NIEHS).

The source made the active and inactive calls. Rule for the calls: active = hit-call score of the fitted dose curve at least 0.9, where 1 is the maximum; inactive = score below 0.9.

The nature of assay [1]: ATG_CRE_CIS: Attagene CIS-FACTORIAL HepG2 Assay for human cAMP Responsive Element (CRE) binding protein 3 (AID 2282926). Conditions: HepG2 CRE cis-reporter, Attagene multiplexed mRNA; actives raise or lower the signal. A digest of the protocol:
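We dosed HepG2 cells bearing multiple cis-promoter reporter units for 24 h and measured reporter mRNA by RT-PCR with capillary electrophoresis detection. Bidirectional concentration-response fitting used DMSO as negative control.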

Assay [2] addresses CCAAT/enhancer-binding protein beta (Homo sapiens) (UniProt P17676). Description: ATG_C_EBP_CIS: Attagene CIS-FACTORIAL HepG2 Assay for human CCAAT/Enhancer Binding Protein (C/EBP) beta (AID 2282927). Conditions: HepG2 Attagene cis-factorial transcription factor reporter; actives raise or lower the signal. A digest of the protocol: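 Chemical-treated HepG2 cells (24 h) bearing cis-regulated reporter constructs were processed for total RNA, then reverse transcription, PCR amplification, fluorescent primer extension and fragment analysis; gain- and loss-of-signal were fitted against DMSO.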

Assay [3] in a line: ATG_CMV_CIS: Attagene CIS-FACTORIAL HepG2 Assay for human CMV (Internal Marker) (AID 2282928).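 Note: endpoint acts as a background internal control marker rather than a target.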 The settings on record: HepG2 CMV promoter reporter, transcription factor profiling; actives raise or lower the signal. The method in brief:
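CMV internal-marker background readout in transiently transfected HepG2 cells bearing cis-regulated reporter units. Reporter mRNA is measured 24 h after dosing by RT-PCR and capillary electrophoresis, with bidirectional fitting against DMSO.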

A short description of assay [4]: ATG_DR4_LXR_CIS: Attagene CIS-FACTORIAL HepG2 Assay for human Liver X Receptor (LXR), DR4 submotif (AID 2282929). The settings on record: HepG2 Attagene DR4 cis-reporter, mRNA transcription; actives raise or lower the signal. The method in brief:
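Cells were transfected with multiple reporter transcription units, exposed to chemicals for 24 hours, then lysed for RNA. Reporter mRNA induction was measured by RT-PCR with capillary electrophoresis detection and fitted in both directions relative to DMSO.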

In assay [5] the target is Aryl hydrocarbon receptor (Homo sapiens) (UniProt P35869). Nature of the assay: ATG_Ahr_CIS: Attagene CIS-FACTORIAL HepG2 Assay for human Aryl Hydrocarbon Receptor (Ahr) (AID 2282930). The settings on record: HepG2 AhR cis-factorial reporter transcription; actives raise or lower the signal. A digest of the protocol:
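Following 24 h of chemical dosing, transfected HepG2 liver cells with cis-driven reporter units were lysed for RNA; reporter mRNA was quantified via RT-PCR and capillary electrophoresis, and responses fitted bidirectionally from DMSO.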

Assay [6] in a line: ATG_AP_1_CIS: Attagene CIS-FACTORIAL HepG2 Assay for human Activator Protein 1 (AP-1) (AID 2282931). The settings on record: HepG2 Attagene cis-factorial AP-1 reporter mRNA; actives raise or lower the signal. A digest of the protocol: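 Endogenous transcription-factor activity in human HepG2 liver cells is read through a cis-promoter reporter transcript, sampled 24 h after dosing. Detection uses RT-PCR with capillary electrophoresis; values come from bidirectional fitting relative to DMSO.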

Assay [7] is described as follows: ATG_AP_2_CIS: Attagene CIS-FACTORIAL HepG2 Assay for human Activator Protein 2 (AP-2) (AID 2282932). Conditions: HepG2 AP-2 cis-reporter, Attagene transcription factor profiling; actives raise or lower the signal. A digest of the protocol: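 HepG2 cells were transiently transfected with multiple cis-promoter reporter transcription units and dosed for 24 h. Reporter mRNA was measured by RT-PCR with capillary electrophoresis fluorescence; bidirectional fits relative to DMSO baseline.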

Assay [8] can be described thus: ATG_BRE_CIS: Attagene CIS-FACTORIAL HepG2 Assay for human Bone Morphogenetic Protein (BMP) Response Element (BRE) (AID 2282933). Conditions: HepG2 BMP response element reporter, Attagene transcription factor profiling; actives raise or lower the signal. A digest of the protocol:
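Transient MRTU transfection of human HepG2 liver cells; 24 h compound treatment; total RNA isolated, reverse-transcribed, PCR-amplified, 6-FAM labelled, HpaI-cut, capillary electrophoresis. DMSO = negative control/baseline, bidirectional fit.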

Assay [9] deals with Transcription factor E2F1 (Homo sapiens) (UniProt Q01094). Description: ATG_E2F_CIS: Attagene CIS-FACTORIAL HepG2 Assay for human E2F Transcription Factor 1 (AID 2282935). Conditions: HepG2 Attagene cis-reporter, E2F reporter RNA transcripts; actives raise or lower the signal. A digest of the protocol: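 HepG2 cells transiently transfected with multiplexed cis-element reporter units, dosed for 24 h. Reporter mRNA measured by RT-PCR, 6-FAM primer-extension labeling, HpaI digestion and capillary electrophoresis; bidirectional fit versus DMSO baseline.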

Assay [10] in a line: ATG_E_Box_CIS: Attagene CIS-FACTORIAL HepG2 Assay for human Enhancer Box (E-box) (AID 2282936). The settings on record: HepG2 E-box cis-reporter transcription, actives raise or lower the signal. The method in brief: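 HepG2 cells transiently transfected with multiplexed cis-element reporter units sensing endogenous transcription factor activity; 24 h compound exposure. Reporter mRNA measured by RT-PCR, 6-FAM primer extension, HpaI digestion and capillary electrophoresis; bidirectional fit versus DMSO.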

A short description of assay [11]: ATG_M_61_CIS: Attagene CIS-FACTORIAL HepG2 Assay for M61 Transcription Factor (Internal Marker) (AID 2282937). The settings on record: HepG2 Attagene CIS-FACTORIAL M61 internal marker reporter; actives raise or lower the signal. The method in brief:
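Cells were transfected with reporter units under cis-regulatory promoters, treated with chemicals for 24 h, then lysed for RNA. Reporter transcripts were quantified by RT-PCR and capillary electrophoresis, and activity was fitted bidirectionally against DMSO.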

The nature of assay [12]: ATG_EGR_CIS: Attagene CIS-FACTORIAL HepG2 Assay for human Early Growth Response 1 (EGR1) (AID 2282938). Conditions: HepG2 Attagene CIS-FACTORIAL EGR reporter mRNA; actives raise or lower the signal. The method in brief: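 Endogenous TF activity in HepG2 liver cells was gauged through cis-promoter reporter constructs transiently transfected. After 24 h dosing, reporter mRNA was quantified by RT-PCR and capillary electrophoresis, and curves fitted in both directions versus DMSO.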

Assay [13] is described as follows: ATG_Ets_CIS: Attagene CIS-FACTORIAL HepG2 Assay for human Erythroblast Transformation Specific (ETS) (AID 2282941). Conditions: HepG2 ETS cis-reporter transcription, actives raise or lower the signal. The method in brief: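 HepG2 cells transfected with multiple cis-regulated reporter units measuring endogenous ETS-driven transcription, 24 h after dosing. Reporter mRNA quantified by RT-PCR with capillary electrophoresis; bidirectional fit relative to DMSO.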

A short description of assay [14]: ATG_FoxO_CIS: Attagene CIS-FACTORIAL HepG2 Assay for human Forkhead box O (FoxO) (AID 2282943). The settings on record: HepG2 Attagene cis-reporter, FoxO element, mRNA; actives raise or lower the signal. The method in brief:
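24 h chemical exposure, HepG2 with transient cis-MRTU transfection. RNA extraction, oligo(dT) RT, reporter-specific PCR, primer-extension labelling, HpaI digestion, CE fragment analysis; bidirectional fit, DMSO baseline.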

Assay [15] in a line: ATG_GATA_CIS: Attagene CIS-FACTORIAL HepG2 Assay for human GATA Binding Protein (AID 2282944). Conditions: HepG2 GATA cis-element reporter, Attagene multiplex mRNA; actives raise or lower the signal. The method in brief: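 Transient MRTU transfection, HepG2, 24 h compound exposure. Total RNA → oligo(dT) RT → PCR → 6-FAM primer extension → HpaI cut → CE. Bidirectional fit vs DMSO.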

The nature of assay [16]: ATG_GLI_CIS: Attagene CIS-FACTORIAL HepG2 Assay for human Zinc Finger Protein GLI1 (AID 2282945). The settings on record: HepG2, Attagene cis-factorial reporter mRNA, GLI element; actives raise or lower the signal. A digest of the protocol: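 HepG2 cells transiently transfected with cis-promoter multiplexed reporter units report endogenous transcription factor activity. After 24 h chemical exposure, reporter mRNA was quantified by RT-PCR, 6-FAM labelling, HpaI digestion and capillary electrophoresis, with bidirectional fitting against DMSO.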

Assay [17] can be described thus: ATG_M_19_CIS: Attagene CIS-FACTORIAL HepG2 Assay for M19 Transcription Factor (Internal Marker) (AID 2282939). The settings on record: HepG2 Attagene CIS-FACTORIAL M19 internal marker reporter; actives raise or lower the signal. A digest of the protocol: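 Transfect HepG2 with MRTU reporter library → dose chemical, 24 h → isolate total RNA, reverse-transcribe with oligo(dT) → PCR, 6-FAM label, HpaI cut (2 h, 37 C) → capillary electrophoresis. Bidirectional fit vs DMSO.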

Assay [18] concerns the target Hepatocyte nuclear factor 3-beta (Homo sapiens) (UniProt Q9Y261). Description: ATG_FoxA2_CIS: Attagene CIS-FACTORIAL HepG2 Assay for human Forkhead box A2 (FOXA2) (AID 2282942). The settings on record: HepG2 cis-reporter transcription factor activity, 24 h; actives raise or lower the signal. The method in brief: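 Endogenous transcription factor activity was read in HepG2 cells carrying transiently transfected cis-promoter reporter units. After 24 h dosing, reporter mRNA was quantified by RT-PCR and capillary electrophoresis, and values fitted bidirectionally versus DMSO.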

Assay [19] in a line: ATG_ERE_CIS: Attagene CIS-FACTORIAL HepG2 Assay for Estrogen Response Element (ERE) (AID 2282940). Conditions: HepG2 ERE cis-reporter, Attagene RNA transcript; actives raise or lower the signal. The method in brief: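 Transient MRTU transfection of human HepG2; cis-element promoters; 24 h dosing; total RNA → RT (oligo dT) → PCR → 6-FAM primer extension → HpaI digest → CE fluorescence. Bidirectional fit, DMSO baseline.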

CCAAT/enhancer-binding protein beta (Homo sapiens), sequence (P17676 whole entry, looked up, the tested form may be a part): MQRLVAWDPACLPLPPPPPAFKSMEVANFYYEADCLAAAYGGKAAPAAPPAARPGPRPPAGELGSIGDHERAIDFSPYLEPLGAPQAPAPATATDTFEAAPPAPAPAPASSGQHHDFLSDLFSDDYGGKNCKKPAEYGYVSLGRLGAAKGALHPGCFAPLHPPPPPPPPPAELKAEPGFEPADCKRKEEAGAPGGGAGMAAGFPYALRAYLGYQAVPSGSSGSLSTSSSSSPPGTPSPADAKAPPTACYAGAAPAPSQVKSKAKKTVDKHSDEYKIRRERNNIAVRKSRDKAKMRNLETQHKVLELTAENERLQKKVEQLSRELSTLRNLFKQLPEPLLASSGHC
Hepatocyte nuclear factor 3-beta (Homo sapiens), sequence (Q9Y261 whole entry, looked up): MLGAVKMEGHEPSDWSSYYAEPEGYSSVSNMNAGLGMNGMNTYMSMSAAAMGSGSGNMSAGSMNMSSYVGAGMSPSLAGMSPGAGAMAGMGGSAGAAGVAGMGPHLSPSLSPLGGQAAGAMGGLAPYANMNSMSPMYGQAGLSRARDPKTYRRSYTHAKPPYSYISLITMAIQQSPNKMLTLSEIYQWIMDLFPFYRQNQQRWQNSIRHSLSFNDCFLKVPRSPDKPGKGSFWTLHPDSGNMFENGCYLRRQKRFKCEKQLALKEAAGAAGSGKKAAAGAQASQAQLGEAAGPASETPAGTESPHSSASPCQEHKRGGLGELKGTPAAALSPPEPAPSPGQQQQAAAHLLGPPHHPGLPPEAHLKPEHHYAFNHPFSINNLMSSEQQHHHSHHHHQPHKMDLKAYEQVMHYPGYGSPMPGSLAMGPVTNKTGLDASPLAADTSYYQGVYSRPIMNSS
Aryl hydrocarbon receptor (Homo sapiens), sequence (P35869 whole entry, looked up): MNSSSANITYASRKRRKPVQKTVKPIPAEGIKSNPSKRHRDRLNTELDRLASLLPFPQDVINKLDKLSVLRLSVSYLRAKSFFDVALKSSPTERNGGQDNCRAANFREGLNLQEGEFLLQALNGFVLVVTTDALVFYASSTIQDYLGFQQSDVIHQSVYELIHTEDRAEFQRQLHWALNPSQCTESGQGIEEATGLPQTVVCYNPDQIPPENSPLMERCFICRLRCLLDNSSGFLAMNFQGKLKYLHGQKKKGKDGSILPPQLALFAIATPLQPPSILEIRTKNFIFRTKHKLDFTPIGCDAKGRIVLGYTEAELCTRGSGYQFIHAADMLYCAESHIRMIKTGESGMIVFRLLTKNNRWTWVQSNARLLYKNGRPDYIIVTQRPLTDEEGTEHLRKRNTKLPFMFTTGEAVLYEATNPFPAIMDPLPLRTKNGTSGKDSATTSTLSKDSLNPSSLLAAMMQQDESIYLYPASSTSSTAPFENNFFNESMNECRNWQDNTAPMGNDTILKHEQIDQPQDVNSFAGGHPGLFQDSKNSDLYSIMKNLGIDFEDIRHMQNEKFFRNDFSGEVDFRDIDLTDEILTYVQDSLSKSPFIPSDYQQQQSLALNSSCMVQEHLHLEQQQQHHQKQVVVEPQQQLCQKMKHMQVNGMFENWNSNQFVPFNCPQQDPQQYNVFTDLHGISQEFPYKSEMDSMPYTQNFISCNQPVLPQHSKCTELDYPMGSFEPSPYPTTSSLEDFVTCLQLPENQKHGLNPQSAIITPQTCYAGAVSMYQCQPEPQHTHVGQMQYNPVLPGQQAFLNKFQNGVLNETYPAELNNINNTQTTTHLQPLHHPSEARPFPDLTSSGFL
Transcription factor E2F1 (Homo sapiens), sequence (Q01094 whole entry, looked up): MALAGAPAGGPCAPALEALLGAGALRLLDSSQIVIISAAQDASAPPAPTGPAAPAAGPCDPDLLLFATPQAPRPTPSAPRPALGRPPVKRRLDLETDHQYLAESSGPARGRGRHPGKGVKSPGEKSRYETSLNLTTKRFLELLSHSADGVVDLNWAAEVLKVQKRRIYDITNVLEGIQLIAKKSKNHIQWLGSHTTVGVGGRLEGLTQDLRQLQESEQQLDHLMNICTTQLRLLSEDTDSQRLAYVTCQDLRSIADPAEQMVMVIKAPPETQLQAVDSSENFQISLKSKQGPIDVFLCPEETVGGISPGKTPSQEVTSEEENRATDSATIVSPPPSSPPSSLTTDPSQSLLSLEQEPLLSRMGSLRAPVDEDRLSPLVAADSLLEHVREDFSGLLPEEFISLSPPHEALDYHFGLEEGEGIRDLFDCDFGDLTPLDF

`CC(C)=CCCC(C)CC=O` (configuration not stated): the outcome in [1], in assay [2], in assay [3], in assay [4], in assay [5] and in [6] was inactive. Further, the result in assay [7], in assay [8], in assay [9], in [10], in assay [11] and in [12] was inactive. In addition, the compound was classed as inactive in assay [13], in [14], in assay [15] and in [16].
As for `CCCCOCCOCCOCCOCCO`, the call in assay [1], in assay [2], in [3], in assay [4], in assay [5] and in assay [6] was inactive. Further, the outcome in assay [7], in [8], in [9], in assay [10], in assay [11] and in assay [12] was inactive. For the same compound, the compound was called inactive in assay [17], in assay [13], in [18], in assay [14], in assay [15] and in assay [16].
As to `COC(=O)Cc1cccc2ccccc12`, the compound was classed as inactive in [1], in [2], in [3], in assay [4], in assay [5] and in assay [6]. The result in assay [7], in [8], in assay [9], in [10], in [12] and in assay [17] was inactive. For the same compound, the compound was classed as inactive in [19], in [13], in assay [18], in assay [14], in assay [15] and in assay [16].
With `O=C=NC1CCC(CC2CCC(N=C=O)CC2)CC1` (configuration not stated), the AC50 in [1] is 28.4 µM (active); in [2], 65.1 µM (active); in assay [3], 64.8 µM (active); in [4], 179 µM (active); in assay [5] it was 83.7 µM (active); in assay [8], 41.7 µM (active). Further, the AC50 was 76.9 µM (active) in assay [10], 100 µM (active) in assay [17] and 174 µM (active) in assay [16]. In addition, the compound was called inactive in [6], in assay [7], in [9], in assay [11], in [12] and in [13]. Further, the outcome in assay [18], in [14] and in assay [15] was inactive.
As to `CC(CC(C)(C)C)CC(C)(C)CC(C)(C)C` (configuration not stated), the call in [1], in assay [2], in assay [3], in assay [4], in assay [5] and in assay [6] was inactive. Also, the compound was classed as inactive in assay [7], in [8], in [9], in assay [10], in assay [11] and in [12]. For the same compound, the result in [17], in assay [13], in assay [14], in [15] and in assay [16] was inactive.
With `O=C1CCc2ccccc2O1`, the outcome in assay [1], in assay [2], in [3], in [4], in assay [5] and in assay [6] was inactive. Besides, the compound was called inactive in assay [7], in [8], in assay [9], in assay [10], in assay [11] and in [12]. Also, the result in assay [19], in [13], in assay [18], in [14], in assay [15] and in [16] was inactive.
Consider `CC(C)(COC(=O)c1ccccc1)COC(=O)c1ccccc1`, for which the call in assay [1], in assay [2], in assay [3], in assay [4], in assay [5] and in assay [6] was inactive. For the same compound, the outcome in assay [7], in assay [8], in assay [9], in [10], in [11] and in assay [12] was inactive. The compound was called inactive in assay [17], in assay [13], in assay [14], in assay [15] and in [16].
